In PubChem BioAssay AID1159580 (chemical genetic matrix, 2015):
Hit rate of the full screen: of about 5,500 compounds, about 2,000 (36%) were called active. About 18% were inconclusive and are not listed. No stated cut-off is given here; in the data, active means normalized growth mostly below about 0.91 (no sharp cut-off); inconclusive means no clear call, values can overlap the other calls; inactive means mostly above about 0.92. The list shows a part of the results.

Test: chemical genetic growth profiling, strain panel (AID 1159580);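 further: tested at 20 µM; growth read once vehicle control cultures reached saturation at 30 °C; 1 = growth at the plate median or of vehicle wells; lower values mean less growth of the strain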
Settings: growth OD
[1] = S. cerevisiae deletion strains, locus YDL101C, strain DUN1, active compounds read low
[2] = S. cerevisiae deletion strains, locus YHR030C, strain SLT2, active compounds read low

Measured: normalized growth

O=C(Oc1cc(Cl)c(Cl)cc1Cl)C1c2ccccc2Oc2ccccc21
inactive: S. cerevisiae deletion strains, locus YAR019C, strain CDC15, active compounds read low 0.953 | S. cerevisiae deletion strains, locus YBL105C, strain PKC1, active compounds read low 0.943 | S. cerevisiae deletion strains, locus YBR135W, strain CKS1, active compounds read low 0.944 | S. cerevisiae deletion strains, locus YBR136W, strain MEC1, active compounds read low 0.937 | S. cerevisiae deletion strains, locus YBR160W, strain CDC28, active compounds read low 0.94 | S. cerevisiae deletion strains, locus YDL017W, strain CDC7, active compounds read low 0.937 | S. cerevisiae deletion strains, locus YDL028C, strain MPS1, active compounds read low 0.943 | [1] 0.945 | S. cerevisiae deletion strains, locus YDL108W, strain KIN28, active compounds read low 0.941 | S. cerevisiae deletion strains, locus YDL132W, strain cdc53, active compounds read low 0.934 | S. cerevisiae deletion strains, locus YDL214C, strain PRR2, active compounds read low 0.95 | S. cerevisiae deletion strains, locus YDR052C, strain DBF4, active compounds read low 0.96 | S. cerevisiae deletion strains, locus YDR054C, strain cdc34, active compounds read low 0.927 | S. cerevisiae deletion strains, locus YDR226W, strain ADK1, active compounds read low 0.963 | S. cerevisiae deletion strains, locus YDR477W, strain SNF1, active compounds read low 0.912 | S. cerevisiae deletion strains, locus YER123W, strain YCK3, active compounds read low 0.961 | S. cerevisiae deletion strains, locus YER133W, strain GLC7, active compounds read low 0.982 | S. cerevisiae deletion strains, locus YFL009W, strain cdc4, active compounds read low 0.933 | S. cerevisiae deletion strains, locus YFL029C, strain CAK1, active compounds read low 0.95 | S. cerevisiae deletion strains, locus YFR003C, strain YPI1, active compounds read low 0.941 | S. cerevisiae deletion strains, locus YFR019W, strain FAB1, active compounds read low 0.996 | S. cerevisiae deletion strains, locus YFR028C, strain CDC14, active compounds read low 0.949 | S. cerevisiae deletion strains, locus YGR040W, strain KSS1, active compounds read low 0.907 | S. cerevisiae deletion strains, locus YGR052W, strain FMP48, active compounds read low 0.924 | S. cerevisiae deletion strains, locus YGR092W, strain DBF2, active compounds read low 0.655 | S. cerevisiae deletion strains, locus YHR079C, strain IRE1, active compounds read low 0.829 | S. cerevisiae deletion strains, locus YHR082C, strain KSP1, active compounds read low 0.976 | S. cerevisiae deletion strains, locus YHR205W, strain SCH9, active compounds read low 0.924 | S. cerevisiae deletion strains, locus YIL147C, strain SLN1, active compounds read low 0.936 | S. cerevisiae deletion strains, locus YJL095W, strain BCK1, active compounds read low 0.862 | S. cerevisiae deletion strains, locus YJL128C, strain PBS2, active compounds read low 0.887 | S. cerevisiae deletion strains, locus YJL157C, strain FAR1, active compounds read low 0.979 | S. cerevisiae deletion strains, locus YJR016C, strain ILV3, active compounds read low 0.945 | S. cerevisiae deletion strains, locus YJR066W, strain TOR1 (second series), active compounds read low 0.865 | S. cerevisiae deletion strains, locus YJR066W, strain TOR1, active compounds read low 0.93 | S. cerevisiae deletion strains, locus YKL048C, strain ELM1, active compounds read low 0.883 | S. cerevisiae deletion strains, locus YKL067W, strain YNK1, active compounds read low 0.951 | S. cerevisiae deletion strains, locus YKL101W, strain HSL1, active compounds read low 0.9 | S. cerevisiae deletion strains, locus YKL193C, strain SDS22, active compounds read low 0.958 | S. cerevisiae deletion strains, locus YKL203C, strain TOR2, active compounds read low 0.958 | S. cerevisiae deletion strains, locus YLR133W, strain CKI1, active compounds read low 0.981 | S. cerevisiae deletion strains, locus YLR403W, strain SFP1, active compounds read low 0.957 | S. cerevisiae deletion strains, locus YML070W, strain DAK1, active compounds read low 0.962 | S. cerevisiae deletion strains, locus YMR001C, strain CDC5, active compounds read low 0.951 | S. cerevisiae deletion strains, locus YMR205C, strain PFK2 (second series), active compounds read low 0.971 | S. cerevisiae deletion strains, locus YMR277W, strain FCP1, active compounds read low 0.96 | S. cerevisiae deletion strains, locus YNL006W, strain LST8, active compounds read low 0.945 | S. cerevisiae deletion strains, locus YNL020C, strain ARK1, active compounds read low 0.986 | S. cerevisiae deletion strains, locus YNL161W, strain CBK1, active compounds read low 0.94 | S. cerevisiae deletion strains, locus YNL183C, strain NPR1, active compounds read low 0.884 | S. cerevisiae deletion strains, locus YNL207W, strain RIO2, active compounds read low 0.925 | S. cerevisiae deletion strains, locus YNL222W, strain SSU72, active compounds read low 0.942 | S. cerevisiae deletion strains, locus YNL307C, strain MCK1 (second series), active compounds read low 0.9 | S. cerevisiae deletion strains, locus YOL078W, strain AVO1, active compounds read low 0.959 | S. cerevisiae deletion strains, locus YOL136C, strain PFK27, active compounds read low 0.976 | S. cerevisiae deletion strains, locus YOR061W, strain CKA2, active compounds read low 0.995 | S. cerevisiae deletion strains, locus YOR119C, strain RIO1, active compounds read low 0.988 | S. cerevisiae deletion strains, locus YOR231W, strain MKK1, active compounds read low 0.856 | S. cerevisiae deletion strains, locus YOR329C, strain SCD5, active compounds read low 0.943 | S. cerevisiae deletion strains, locus YPL031C, strain PHO85, active compounds read low 0.903 | S. cerevisiae deletion strains, locus YPL153C, strain RAD53, active compounds read low 0.904 | S. cerevisiae deletion strains, locus YPL204W, strain HRR25, active compounds read low 0.867 | S. cerevisiae deletion strains, locus YPL209C, strain IPL1, active compounds read low 0.938 | S. cerevisiae deletion strains, locus YPR025C, strain CCL1, active compounds read low 0.939 | S. cerevisiae deletion strains, locus YPR106W, strain ISR1, active compounds read low 0.931 | S. cerevisiae deletion strains, locus YPR111W, strain DBF20, active compounds read low 0.901 | S. cerevisiae deletion strains, strain NNK1, active compounds read low 0.927 | S. cerevisiae deletion strains, strain TSCII, active compounds read low 0.944
active: [2] 0.75 | S. cerevisiae deletion strains, locus YLR113W, strain HOG1, active compounds read low 0.758 | S. cerevisiae deletion strains, locus YPL256C, strain CLN2, active compounds read low 0.821

O=C(O)C1c2ccccc2Oc2ccccc21
inactive: S. cerevisiae deletion strains, locus YAL013W, strain DEP1, active compounds read low 0.999 | S. cerevisiae deletion strains, locus YBR229C, strain ROT2, active compounds read low 0.993 | S. cerevisiae deletion strains, locus YCL061C, strain MRC1, active compounds read low 0.99 | [1] 1 | S. cerevisiae deletion strains, locus YDL134C, strain PPH21, active compounds read low 1 | S. cerevisiae deletion strains, locus YDR150W, strain NUM1, active compounds read low 0.962 | S. cerevisiae deletion strains, locus YEL061C, strain CIN8, active compounds read low 0.996 | S. cerevisiae deletion strains, locus YGR078C, strain PAC10, active compounds read low 0.984 | [2] 0.987 | S. cerevisiae deletion strains, locus YHR087W, strain rtc3, active compounds read low 0.971 | S. cerevisiae deletion strains, locus YJL187C, strain SWE1, active compounds read low 0.992 | S. cerevisiae deletion strains, locus YJR043C, strain POL32, active compounds read low 1 | S. cerevisiae deletion strains, locus YJR075W, strain HOC1, active compounds read low 0.975 | S. cerevisiae deletion strains, locus YLR039C, strain RIC1, active compounds read low 0.984 | S. cerevisiae deletion strains, locus YLR058C, strain SHM2 (second series), active compounds read low 0.998 | S. cerevisiae deletion strains, locus YLR085C, strain ARP6, active compounds read low 0.969 | S. cerevisiae deletion strains, locus YLR262C, strain YPT6, active compounds read low 1 | S. cerevisiae deletion strains, locus YML094W, strain GIM5, active compounds read low 1.03 | S. cerevisiae deletion strains, locus YMR219W, strain ESC1, active compounds read low 0.989 | S. cerevisiae deletion strains, locus YMR263W, strain SAP30, active compounds read low 1.01 | S. cerevisiae deletion strains, locus YNL128W, strain TEP1, active compounds read low 1.01 | S. cerevisiae deletion strains, locus YNL153C, strain GIM3, active compounds read low 0.983 | S. cerevisiae deletion strains, locus YNL298W, strain CLA4 (second series), active compounds read low 0.993 | S. cerevisiae deletion strains, locus YNL322C, strain KRE1, active compounds read low 0.976 | S. cerevisiae deletion strains, locus YNR030W, strain Alg12, active compounds read low 1.01 | S. cerevisiae deletion strains, locus YPL055C, strain LGE1, active compounds read low 0.964 | S. cerevisiae deletion strains, locus YPL241C, strain CIN2, active compounds read low 0.971 | S. cerevisiae deletion strains, locus YPR135W, strain CTF4, active compounds read low 1.03 | S. cerevisiae strains, strain wild type, active compounds read low 1.01
